# Measured values taken from PubChem BioAssay AID2060323 (National Center for Advancing Translational Sciences (NCATS), 2025).
# Records with an inconclusive call do not appear. Where a call stands in place of a potency, no number is given. Calls of active or inactive are those of the source. Calls follow the shape of the dose curve; as a rule, active = well fitted activation curve with a large enough effect; inconclusive = small, poorly fitted or top-dose-only effect; inactive = no such curve, though single readings can be large or run the other way.
# Molecular target: Cellular tumor antigen p53 (Homo sapiens) (UniProt P04637)
# Sequence (P04637 whole entry, looked up): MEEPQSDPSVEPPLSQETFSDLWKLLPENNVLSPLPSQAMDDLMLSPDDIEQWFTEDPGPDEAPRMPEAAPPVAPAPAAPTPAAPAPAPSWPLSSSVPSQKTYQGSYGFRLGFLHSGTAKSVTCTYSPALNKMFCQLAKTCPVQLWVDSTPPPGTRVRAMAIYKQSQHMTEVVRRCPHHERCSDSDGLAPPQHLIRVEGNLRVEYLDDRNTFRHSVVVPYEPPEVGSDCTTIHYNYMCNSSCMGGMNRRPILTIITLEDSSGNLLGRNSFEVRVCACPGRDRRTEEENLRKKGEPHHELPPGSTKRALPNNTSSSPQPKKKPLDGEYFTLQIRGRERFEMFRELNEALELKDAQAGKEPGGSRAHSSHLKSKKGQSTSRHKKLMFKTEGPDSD
# Assay: Confirmatory qHTS for small molecule compounds that upregulate eGFP-tagged delta133p53alpha (in C-terminal) cells.
# Conditions: delta133p53alpha-eGFP (C-terminal) reporter cells, GFP fluorescence upregulation; series mostly up to 57.5 µM
# Text: Assay Development and Screening Technology
# National Center for Advancing Translational Sciences (NCATS),
# National Institute of Health (NIH), Rockville, Maryland
# Cellular senescence (CS) is one of the hallmarks of aging and age-related diseases. Senescent cells are characterized by an irreversible growth arrest, an increase in senescence-associated beta-galactosidase (SA-beta-gal) activity and p16INK4a expression, an activation of the DNA damage response pathways, and the emergence of a senescence-associated secretory phenotype (SASP).
# Delta133p53alpha, a human/primate-specific p53 protein isoform, delays or inhibits the induction of CS and SASP in various types of human cells, including progeria-derived fibroblasts, primary normal astrocytes, and CD8+ T lymphocytes. Induction of delta133p53alpha with small molecule compounds may provide therapeutic opportunities for inhibition of senescence/SASP-associated pathologies in progeria syndromes, astrocyte-mediated neuroprotection in neurodegenerative diseases, and possibly prevention and treatment of a wider range of senescence- and aging-associated diseases.
# Here we report the development and validation of a cell-based quantitative high throughput screening (qHTS) assay in 1,536-well format. This qHTS assay uses the NCI-H358 cell line with doxycycline-inducible expression of enhanced green fluorescent protein (eGFP)-tagged delta133p53alpha, which allows efficient and highly quantitative measurement of the protein levels.
# PROTOCOL TABLE (as described by Inglese J, Shamu CE and Guy RK. 2007)
# SEQUENCE No. (e.g., 1, 2, 3, etc.); […] (e.g., Cells, Incubation, Reagent, etc.); VALUE; DESCRIPTION.
# 1; Cells; 4uL; 800 doxycycline treated cells / well in doxycycline-free media, 1536-well black, clear-bottom low base Aurora microplates.
# 2; Compounds; 23 nL; Kalypsis pin tool (Wako) equipped with 1536-well pin heads, 5-azacytidine positive control.
# 3; Incubation; 24 hr; 37C, 5% CO2; 95% relative humidity.
# 4; Aspiration; 1x; BioTek EL406 washer dispenser (Agilent).
# 5; Fixing; 3.5% paraformaldehyde, BioTek EL406 washer dispenser (Agilent).
# 6; Washing; 1x PBS; BioTek EL406 washer dispenser (Agilent).
# 7; Nuclei staining; 1:1000 dilution of Hoechst 33342 (Thermofisher), BioTek EL406 washer dispenser (Agilent).
# 8; Incubation; 20 min; in the dark at room temperature.
# 9; Washing; 2x, 1x PBS (ThermoFisher), BioTek EL406 washer dispenser (Agilent).
# 10; Reagent; 10 uL; 1x PBS per well, sealed with clear adhesive tape.
# 11; Detection; Fluorescence, Acumen eX3 laser scanning cytometer (STP Labtech), GFP filters […].
# NOTES (numbers refer to sequence numbers above).
# 1. NCI-H358 cells expressing eGFP-tagged delta133p53alpha were grown in T75 culture flasks and treated with doxycycline for 24h, at 10 ng/ml for eGFP-D133p53a cells (N-terminal cell) and 100 ng/ml for D133p53a-eGFP cells (C-terminal cells). Cells were trypsinized, counted using a Counted 3 Automated Cell Counter (Thermo Fisher), and diluted to a concentration of 200,000 cells/ml. A Multidrop Combi Reagent Dispenser (ThermoFisher) was used to dispense 800 cells/well in […] of doxycycline-free media, into 1536-well black/clear bottom low base plates (AuroraMicroplates).
# 2. After plating cells, 23 nl of compound library, DMSO vehicle control or positive control (5-azacytidine) were transferred by Pin Tool (Wako). The plate map layout was the same for each plate: (column 1) non-doxycycline treated cells + DMSO vehicle control; (column 2) doxycycline treated cells + DMSO vehicle control baseline; (column 3) doxycycline treated cells + positive control 57.5 uM final concentration 5-azacytidine; (column 4) doxycycline treated cells + serial dilution of 5-azacytidine, 16-point 1:2 titration spanning 1.8 nM to […] final concentration; (columns 5-48) doxycycline treated cells + titration of library compounds.
# 3. Cells were incubated at 37 °C, 5 % CO2, 95% RH with breathable metal lid for 24h.
# 4-10. […]
row,SMILES,Potency
1,CC[n+]1c(/C=C/C=C2/N(C)c3ccccc3C2(C)C)sc2ccccc21,12.2 µM (active)
2,C#C[C@]1(O)CC[C@H]2[C@@H]3CCC4=Cc5oncc5CC4(C)[C@H]3CCC21C (stereo partly specified),inactive
3,CC(C)(C)c1ccc(S(=O)(=O)/C=C/C#N)cc1,13.7 µM (active)
4,COC(=O)[C@H]1[C@H]2C[C@@H]3c4[nH]c5cc(OC)ccc5c4CCN3C[C@H]2C[C@@H](OC(=O)c2cc(OC)c(OC)c(OC)c2)[C@@H]1OC,30.6 µM (active)
5,Brc1c(Br)c(Br)c2n[nH]nc2c1Br,inactive
6,C=CCNc1ncnc2ccc(Br)cc12,inactive
7,N=S(=O)(O)Cc1noc2ccccc12,inactive
8,Cc1ccc(S(=O)(=O)/C=C/C#N)cc1,21.7 µM (active)
9,CSc1ccccc1N1CCN(CCCCCC(=O)NC2CCCc3ccccc32)CC1 (stereo unspecified),inactive
10,O[Si](CCCN1CCCCC1)(c1ccc(F)cc1)C1CCCCC1 (stereo unspecified),inactive
11,Cc1cc(C)c(/C=C2\C(=O)Nc3ccccc32)[nH]1,7.69 µM (active)
12,C[n+]1cc2c3c(ccc2c2ccc4cc5c(cc4c21)OCO5)OCO3,0.968 µM (active)
13,Nc1nc2ccc(Cl)cc2c2nc(-c3ccco3)nn12,inactive
14,COc1ccc(/C=C2\COc3ccc(C)cc3C2=O)cc1O,43.2 µM (active)
15,CNC(=O)[C@H]1O[C@@H](n2cnc3c(NCc4cccc(I)c4)ncnc32)[C@H](O)[C@@H]1O,inactive
16,CN(C)S(=O)(=O)c1ccc2c(c1)/C(=C/c1cc3c([nH]1)CCCC3)C(=O)N2,0.769 µM (active)
17,Cn1cc(C2=C(c3ccc(Cl)cc3Cl)C(=O)NC2=O)c2ccccc21,0.968 µM (active)
18,CC(=O)N[C@@H](CS)C(=O)O,inactive
19,O=C(c1cc(O)c(O)c([N+](=O)[O-])c1)c1ccccc1F,inactive
20,CC(=O)SC1CC2=CC(=O)CC[C@]2(C)C2CC[C@@]3(C)C(CC[C@@]34CCC(=O)O4)C12 (stereo partly specified),inactive
21,CN(C)CCCC1(c2ccc(F)cc2)OCc2cc(C#N)ccc21 (stereo unspecified),inactive
